Active and inactive are the calls of the source. The rule behind the calls is not given here.
Each molecule was assayed against Pantothenate synthetase (Mycobacterium tuberculosis (strain ATCC 25618 / H37Rv)) (UniProt P9WIL5) (assay: Coupled enzyme confirmation of inhibitors against recombinant Mtb PanC (AID 375;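 note: 0% = full reaction with vehicle and 100% = no enzyme background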)). Conditions: coupled enzyme assay; at 10 µM, active compounds read high.
Chain of Pantothenate synthetase (Mycobacterium tuberculosis (strain ATCC 25618 / H37Rv)) (P9WIL5 whole entry, looked up): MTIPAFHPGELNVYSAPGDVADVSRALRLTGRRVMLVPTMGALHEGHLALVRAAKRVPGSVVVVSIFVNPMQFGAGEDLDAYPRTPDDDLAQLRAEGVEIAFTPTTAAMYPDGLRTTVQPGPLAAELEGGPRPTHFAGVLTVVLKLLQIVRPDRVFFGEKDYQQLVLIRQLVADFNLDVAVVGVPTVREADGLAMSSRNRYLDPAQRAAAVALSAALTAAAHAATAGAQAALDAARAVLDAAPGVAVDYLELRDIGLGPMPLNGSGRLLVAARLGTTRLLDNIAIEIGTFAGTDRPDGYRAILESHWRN

**Q.** For `CC(=O)N1CCN=C1SCc1ccc(Br)cc1`, which inhibition is on record?
**A.** Its inhibition is 4% (inactive).

**Q.** How did the inhibition turn out when `CCCOc1ccc(N2C(=O)C3ON(c4ccccc4)C(c4ccc(O)c(OC)c4)C3C2=O)cc1` (stereo unspecified) was run?
**A.** Its inhibition is 1% (inactive).

**Q.** With `CC(C)CNC(=O)C1CC(=O)OC12CCCCC2` (stereo unspecified) as the molecule, how does the inhibition read?
**A.** The inhibition was 5% (inactive).

**Q.** `Cc1ccccc1CNS(=O)(=O)c1ccc2c(c1)OCCO2` was tested. Which inhibition did it give?
**A.** The inhibition was 0% (inactive).

**Q.** For `CCN(CC)S(=O)(=O)c1cccc(-c2nnc(SCC(N)=O)n2CCc2ccccc2)c1`, which inhibition is on record?
**A.** Its inhibition is 0% (inactive).

**Q.** For `O=C(CSc1ncnc2sc3c(c12)CCCCC3)NCc1ccco1`, which inhibition is on record?
**A.** The inhibition was 3% (inactive).

**Q.** For `COc1ccc(C2CC(C(F)(F)F)n3ncc(C(=O)NCc4cccnc4)c3N2)cc1OC` (stereo unspecified), which inhibition is on record?
**A.** Its inhibition is 0% (inactive).

**Q.** `O=C(O)CCc1ccc(-c2ccc(F)cc2)n1CCC(=O)O` was tested. Which inhibition did it give?
**A.** Its inhibition is 0% (inactive).

**Q.** `Cn1c(SCC(=O)N2CCN(c3cccc(Cl)c3)CC2)nnc1-c1ccncc1` was tested. Which inhibition did it give?
**A.** Its inhibition is 0% (inactive).

**Q.** `Cc1cc(O)c(-c2cc(C(=O)Nc3ccc(S(=O)(=O)N4CCOCC4)cc3)[nH]n2)cc1C` was tested. Which inhibition did it give?
**A.** The inhibition was 0% (inactive).

**Q.** For `Nc1nc(CSc2nc3ccccc3[nH]2)nc(N2CCOCC2)n1`, which inhibition is on record?
**A.** Its inhibition is 4% (inactive).

**Q.** Which inhibition does the source give for `O=C(CN1C(=O)c2ccccc2S1(=O)=O)NCc1ccccn1` here?
**A.** Its inhibition is 0% (inactive).

**Q.** How did the inhibition turn out when `Cc1ccc(C)c(NC(=O)C2CCC(C)(C(=O)O)C2(C)C)c1` (stereo unspecified) was run?
**A.** The inhibition was 0% (inactive).

**Q.** `COc1ccccc1N1CCN(C(=O)C2CCN(S(=O)(=O)c3ccc(F)cc3)CC2)CC1` was tested. Which inhibition did it give?
**A.** Its inhibition is 0% (inactive).

**Q.** Which inhibition does the source give for `Cc1ccccc1C(=O)NC1CCN(Cc2nnnn2Cc2ccccc2)CC1` here?
**A.** Its inhibition is 4% (inactive).

**Q.** How did the inhibition turn out when `O=C(NC1CCN(Cc2nnnn2CCc2ccccc2)CC1)c1ccccc1F` was run?
**A.** Its inhibition is 3% (inactive).

— PubChem BioAssay
